Experiment [1] is described as follows: A CellTox Green Cytotoxicity Assay to monitor cytotoxicity in HEK293 cells - 16 hour (AID 1224888). Note: nearly all actives have a fitted effect of over 35% in size. The procedure, abridged: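 Homogeneous no-lysis format: HEK293 cell suspension mixed with CellTox Green reagent, seeded, incubated 5 h at 37 C/5% CO2, then dosed by pintool with compound in DMSO.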
Experiment [2] can be described thus: qHTS RealTime-Glo MT Cell Viability Assay in HepG2 cells - 0 hour (AID 1224889). Note: nearly all actives have a fitted effect of over 50% in size. The procedure, abridged: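 Tox21 10K library screened in qHTS format on HepG2 cells carrying RealTime-Glo reagents. Compounds were added after a 5 h preincubation, and the luminescent signal from continuous culture was measured repeatedly during 40 h treatment.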
(In qHTS, concentration-response curves come from the screen itself.)

Experiment [3] is described as follows: A CellTox Green Cytotoxicity Assay to monitor cytotoxicity in HepG2 cells - 8 hour (AID 1224890). Note: nearly all actives have a fitted effect of over 45% in size. Note: potency is the fitted concentration of half-maximal effect. A digest of the protocol:
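Fluorescent DNA-binding dye, 600 HepG2 cells/well, 5 h preincubation then compound in DMSO; same plates read at 0–40 h, 37 C.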

Experiment [4] is described as follows: qHTS assay to identify small molecule antagonists of the estrogen receptor alpha (ER-alpha) signaling pathway using the BG1 cell line in the presence of 0.1 nM 17-beta-estradiol - cell viability counter screen (AID 1259241). Note: nearly all actives have a fitted effect of over 40% in size. A digest of the protocol: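 Cells were plated and left 24 hr, compounds in DMSO were pinned in, 17beta-estradiol was added to 0.1 nM final, and after 22 hr CellTiter-Fluor reagent was added for 30 min before fluorescence was read.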

Experiment [5] can be described thus: qHTS assay to identify small molecule antagonists of the androgen receptor (AR) signaling pathway using the MDA cell line in the presence of 0.5 nM R1881 - cell viability counter screen (AID 1259242). Note: nearly all actives have a fitted effect of over 45% in size. A digest of the protocol: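 Human breast carcinoma MDA-kb2 cells, cultured without CO2, receive compounds alongside 0.5 nM (final) R1881 agonist. After 16 hr at 37C, viability is taken as live-cell protease signal.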

In experiment [6] the target is Estrogen receptor (Homo sapiens) (UniProt P03372). In words: qHTS assay to identify small molecule antagonists of the estrogen receptor alpha (ER-alpha) signaling pathway using the BG1 cell line in the presence of 0.1 nM 17-beta-estradiol (AID 1259244). Note: nearly all actives have a fitted effect of over 50% in size. A digest of the protocol:
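Seeding of stripped-serum-adapted VM7Luc4E2 cells, 24 h attachment, compound transfer, then 0.1 nM final 17beta-estradiol; after 22 h incubation, ONE-Glo reagent and luminescence reading.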

Experiment [7] in a line: qHTS assay to identify small molecule HDAC inhibitors (AID 1259364).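 Note: wild-type HCT-116 cells with endogenous class I/II HDAC activity; top concentration of the series differs between compounds; nearly all actives have a fitted effect of over 45% in size.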 The procedure, abridged:
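After a 2 hr compound incubation (37C, 5% CO2), HCT-116 cells seeded at 1,500/well the day before received HDAC-Glo reagent; signal read as luminescence after 30 min at room temperature.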

Experiment [8] can be described thus: qHTS assay to identify small molecule HDAC inhibitors - cell viability counter screen (AID 1259365). Note: series mostly up to about 92 µM; nearly all actives have a fitted effect of over 50% in size. The procedure, abridged:
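Counter screen in wild-type HCT-116 cells: compounds dissolved in DMSO are pin-transferred onto overnight-plated cells and left 2hr at 37C. ATP-based CellTiter-Glo luminescence then measures viable cells.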

Experiment [9] in a line: qHTS assay to identify small molecule agonists of the sonic hedgehog signaling (Shh) pathway - cell viability counter screen (AID 1259366). Note: nearly all actives have a fitted effect of over 50% in size. The procedure, abridged: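 Cells are plated at 2,000 per well and left 4hr at 37C, 5% CO2 before compound addition. After 23hr of treatment, CellTiter-Fluor reagent is added for 1hr at 37C and fluorescence is measured.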
Experiment [10] is described as follows: qHTS assay to identify small molecule antagonists of the sonic hedgehog signaling (Shh) pathway - cell viability counter screen (AID 1259367). Note: nearly all actives have a fitted effect of over 55% in size. A digest of the protocol: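 Conditioned medium drove Shh signaling in 3T3 Gli1-Luc cells exposed to compounds at 37C and 5% CO2. Viability was determined from CellTiter-Fluor fluorescence, with reagent incubated 1 hr after 23 hr of treatment.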

Experiment [11] in a line: qHTS assay to identify small molecule agonists of the sonic hedgehog signaling (Shh) pathway (AID 1259368; calls by dose curve;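 note: NIH/3T3-derived 3T3Gli1-Luc cells carrying a stable Gli1-driven firefly luciferase reporter; series mostly up to about 92 µM; nearly all actives have a fitted effect of over 15% in size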). The procedure, abridged: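 Stable NIH/3T3 Gli1-Luc reporter clone; 24 hr cpd exposure after a 4 hr settling period; luminescence endpoint.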
The nature of experiment [12]: qHTS assay to identify small molecule antagonists of the sonic hedgehog signaling (Shh) pathway (AID 1259369; calls by dose curve; note: nearly all actives have a fitted effect of over 45% in size). A digest of the protocol:
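Gli1 transcriptional reporter (firefly Luc) in NIH/3T3 background, conditioned-medium activated. 24hr exposure, luminescence endpoint.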

Experiment [13] deals with Estrogen receptor beta (Homo sapiens) (UniProt Q92731). In words: qHTS assay to identify small molecule agonists of the estrogen receptor beta (ER-beta) signaling pathway (AID 1259377; active = well fitted activation curve with a large enough effect in the signal ratio in the repeat runs, not every such curve was filed as active; the % refers to the signal ratio). The procedure, abridged: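 Agonist mode cell assay in GripTite HEK293T cells expressing an ER-beta fusion that drives beta-lactamase from an Upstream Activator Sequence; 16 hr compound exposure at 37C, then 2 h LiveBLAzer B/G FRET substrate at room temperature, fluorescence read-out.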

For experiment [14] the target is unchanged. Put plainly: qHTS assay to identify small molecule antagonists of the estrogen receptor beta (ER-beta) signaling pathway (AID 1259378; active = well fitted inhibition curve with a large enough effect in the signal ratio in the repeat runs, not every such curve was filed as active; the % refers to the signal ratio). The procedure, abridged:
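ER-beta-UAS-bla HEK293T (GripTite) cells in 2% charcoal-stripped FBS medium were preincubated 6 hr at 37C, dosed with compound, then stimulated with 1 nM E2 (final) for 16 hr; beta-lactamase reporter read by B/G FRET fluorescence after 2 hr substrate loading.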

A short description of experiment [15]: qHTS assay to identify small molecule agonists of the androgen receptor (AR) signaling pathway in the presence of an antagonist - cell viability counter screen (AID 1259379).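 Note: MDA-kb2 human breast cancer cells carrying an MMTV luciferase reporter; series mostly up to about 92 µM; nearly all actives have a fitted effect of over 25% in size.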 A digest of the protocol:
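Counter screen for cell viability run in parallel with the AR agonist-mode luciferase assay. MDA-kb2 cells were co-treated with nilutamide (3.0uM final) and compounds, then incubated 16 hr at 37C, and CellTiter-Fluor fluorescence was measured.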

Experiment [16] in a line: qHTS assay to identify small molecule agonists of the estrogen receptor beta (ER-beta) signaling pathway - cell viability counter screen (AID 1259380). Note: nearly all actives have a fitted effect of over 30% in size. The procedure, abridged: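 In this qHTS counter screen, HEK293T cells carrying an ER-beta/UAS beta-lactamase reporter, grown in 2% charcoal-stripped FBS, received compound for 16 hr; ATP-based CellTiter-Glo luminescence was then read after 30 min at room temperature.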

Experiment [17] in a line: qHTS RealTime-Glo MT Cell Viability Assay in HEK293 cells - 8 hour (AID 1224887). The procedure, abridged:
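Measured as luminescence from the same continuously cultured HEK293 wells at successive time points (0, 8, 16, 24, 32, 40 h) after compound addition. Reagent present from seeding; dosing at 5 h; incubation 37 C.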

Experiment [18] is described as follows: qHTS assay to identify small molecule phospholipidosis (PLD) inducers (AID 1259344; active = well fitted curve in the direction sought with a large enough effect; an effect the other way counts as inactive or inconclusive). A digest of the protocol:
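After 4 h attachment on collagen I, HepG2 cells were dosed with compound alongside LipidTOX Red, kept 24 h at 37 C, fixed, and imaged for lamellar phospholipid pits.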

Consider eight compounds from PubChem BioAssay (Tox21).

Values without a mark were called inactive. Records with an inconclusive call do not appear. Active and inactive are the calls of the source. Unless noted, calls come from the whole dose curve; as a rule, active = well fitted curve in the direction sought with a large enough effect in the repeat runs; inconclusive = weak or mixed curves; inactive = no such curve, though single readings can be large; an effect the other way counts as inactive or inconclusive.

Sequence of Estrogen receptor (Homo sapiens) (P03372 whole entry, looked up): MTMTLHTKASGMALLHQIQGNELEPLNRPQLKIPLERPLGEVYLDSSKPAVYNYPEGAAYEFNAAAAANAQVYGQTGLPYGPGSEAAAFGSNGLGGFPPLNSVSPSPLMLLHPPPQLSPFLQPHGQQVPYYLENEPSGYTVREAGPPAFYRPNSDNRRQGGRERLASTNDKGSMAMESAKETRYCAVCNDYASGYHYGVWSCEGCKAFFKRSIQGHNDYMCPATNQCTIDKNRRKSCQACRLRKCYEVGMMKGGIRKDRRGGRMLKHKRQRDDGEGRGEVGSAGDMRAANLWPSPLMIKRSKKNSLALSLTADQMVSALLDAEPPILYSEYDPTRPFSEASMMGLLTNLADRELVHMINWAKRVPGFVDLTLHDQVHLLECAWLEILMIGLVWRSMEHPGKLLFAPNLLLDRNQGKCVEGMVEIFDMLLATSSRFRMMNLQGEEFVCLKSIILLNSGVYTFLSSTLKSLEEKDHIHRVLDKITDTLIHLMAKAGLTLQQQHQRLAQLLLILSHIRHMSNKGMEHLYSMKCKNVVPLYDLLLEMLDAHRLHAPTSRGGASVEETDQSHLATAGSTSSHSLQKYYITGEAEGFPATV
Sequence of Estrogen receptor beta (Homo sapiens) (Q92731 whole entry, looked up, the tested form may be a part): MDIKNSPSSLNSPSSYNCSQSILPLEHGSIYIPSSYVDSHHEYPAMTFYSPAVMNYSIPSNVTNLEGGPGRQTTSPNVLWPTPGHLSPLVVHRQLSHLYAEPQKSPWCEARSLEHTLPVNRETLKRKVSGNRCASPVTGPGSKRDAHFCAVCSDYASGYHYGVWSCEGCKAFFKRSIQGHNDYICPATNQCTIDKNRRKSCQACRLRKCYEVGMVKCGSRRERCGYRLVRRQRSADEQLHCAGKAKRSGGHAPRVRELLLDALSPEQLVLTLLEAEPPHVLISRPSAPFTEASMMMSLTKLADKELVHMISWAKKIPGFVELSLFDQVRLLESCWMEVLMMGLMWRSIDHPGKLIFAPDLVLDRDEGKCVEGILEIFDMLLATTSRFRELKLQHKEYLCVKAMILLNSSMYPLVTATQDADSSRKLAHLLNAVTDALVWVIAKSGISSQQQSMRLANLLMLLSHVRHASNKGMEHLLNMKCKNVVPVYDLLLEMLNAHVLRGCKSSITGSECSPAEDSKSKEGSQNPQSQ

`C=CCSSCCC`: the Potency entry in experiment [1], in [2], in experiment [3], in experiment [7], in experiment [12] and in experiment [13] was “inactive” throughout. Moreover, the Potency result in experiment [14] was “inactive”. Also, the outcome in experiment [4], in experiment [5], in [6], in [8], in experiment [9] and in experiment [10] was inactive. In addition, the compound was called inactive in experiment [11], in experiment [15] and in experiment [16].
Turning to `CCCCCC/C=C/C(=O)OC`, the Potency entry in experiment [17], in [7], in [12], in experiment [13] and in [14] was “inactive” each time. Moreover, the Potency in experiment [3] is 49 µM (active). In addition, the result in experiment [4], in [5], in experiment [8], in experiment [9], in experiment [10] and in experiment [11] was inactive. Further, the outcome in experiment [15] and in experiment [16] was inactive.
For `C=CCN1C[C@H](C(=O)N(CCCN(C)C)C(=O)NCC)C[C@@H]2c3cccc4[nH]cc(c34)C[C@H]21`, the Potency result in experiment [17], in experiment [2], in [3], in [12] and in [13] was “inactive” each time. Moreover, the outcome in experiment [4], in experiment [6], in experiment [8], in experiment [10], in experiment [11] and in experiment [16] was inactive.
In the case of `CC(=O)CCC1=C(C)CCCC1(C)C`, the Potency entry in [17], in experiment [2], in [3], in [7], in [13] and in experiment [14] was “inactive” each time. Moreover, the result in experiment [4], in [5], in experiment [6], in [8], in [9] and in experiment [10] was inactive. Moreover, the result in [11], in [15] and in experiment [16] was inactive.
On to `CN(C)C(C)(C)CO`, for which the Potency entry in experiment [17], in [3], in experiment [7], in experiment [12] and in experiment [14] was “inactive” in each case. Besides, the outcome in experiment [4], in [5], in experiment [6], in experiment [8], in [9] and in experiment [10] was inactive. The compound was classed as inactive in experiment [11] and in experiment [15].
Take `CCC[C@@H]1C[C@@H](C(=O)N[C@@H]([C@H]2O[C@H](SC)[C@H](O)[C@@H](O)[C@H]2O)[C@@H](C)O)N(C)C1`: the Potency result in experiment [1], in experiment [2], in [3], in [12], in experiment [13] and in experiment [14] was “inactive” in each case. Moreover, the outcome in experiment [4], in experiment [5], in [6], in experiment [18], in [8] and in [9] was inactive. Also, the outcome in experiment [10], in experiment [11] and in experiment [15] was inactive.
As to `Cc1ncc([N+](=O)[O-])n1CC(C)O` (centres undefined), the Potency entry in [1], in [2], in experiment [3], in [12], in experiment [13] and in experiment [14] was “inactive” throughout. Further, the outcome in [4], in experiment [5], in experiment [6], in [18], in experiment [8] and in experiment [9] was inactive. In addition, the result in [10], in experiment [11], in experiment [15] and in [16] was inactive.
Take `O=C(CN1CCNCC1)NC1CCCCC1`: the Potency result in experiment [1], in experiment [2], in experiment [3], in experiment [7] and in [12] was “inactive” each time. Besides, the result in [4], in [5], in experiment [6], in experiment [18], in experiment [8] and in [9] was inactive. The outcome in experiment [10], in experiment [11] and in [15] was inactive.
